This is part of a sample that, as a whole, favours compounds with a hit. Of some 83,000 tested, about 20% had one in any assay.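 Interpretation: 100, growth as untreated; towards 0, rising growth inhibition; 0, no net growth; 0 to -100, cell death. Compounds scoring below 10 were considered active.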 Unmarked numbers belong to inactive results. The source made the active and inactive calls.
Experiments:
Test in all cases: NCI-60 one-dose screen, 48 h (100 = growth as untreated, 0 = no growth, -100 = all killed)
Settings in all cases: 10 µM
[1] = tested on: NCI-H23 lung
[2] = tested on: NCI-H226 lung
[3] = tested on: NCI-H322M lung
[4] = tested on: HOP-62 NSCLC
[5] = tested on: NCI-H460 lung
[6] = tested on: HOP-92 NSCLC
[7] = tested on: NCI-H522 lung
[8] = tested on: A549/ATCC NSCLC
[9] = tested on: 786-0 renal
[10] = tested on: COLO 205 colon
[11] = tested on: DU-145 prostate
[12] = tested on: K-562 leukemia
[13] = tested on: MALME-3M melanoma
[14] = tested on: MDA-MB-231 breast
[15] = tested on: RXF 393 renal
[16] = tested on: SF-268 CNS
[17] = tested on: SF-295 CNS
[18] = tested on: SF-539 CNS
[19] = tested on: UACC-257 melanoma
[20] = tested on: M14 melanoma

In the case of `COc1ccc(Nc2nc(NCc3ccccc3)c3ccccc3n2)cc1`, the growth [1] is reported as 77.3%, the growth [2] is reported as 6.99% (active) and the growth [3] is reported as 41.1%. For the same molecule, the growth [4] was -48% (active), the growth [5] was 3.09% (active) and the growth [6] was -4.85% (active). It also gave a growth [7] of 50.1%, a growth [8] of 21.9% and a growth [9] of 33.9%. The growth [10] was 43.6%, the growth [11] was 79.6% and the growth [12] was 55.5%. The growth [13] was 39.7%, the growth [14] was 41% and the growth [15] was 14.5%. For the same molecule, the growth [16] was 31.3%, the growth [17] was 19.6% and the growth [18] was 60.9%. The growth [19] was 76.5% and the growth [20] was 76.9%.
`CCCCCCCCCCCCc1ccc(C(=O)/C=C/C(=O)O)cc1` showed a growth [1] of 78.6%, a growth [2] of 121% and a growth [3] of 116%. It also gave a growth [4] of 93%, a growth [5] of 94.2% and a growth [6] of 46.4%. For the same molecule, the growth [7] was -24.2% (active), the growth [8] was 78.4% and the growth [9] was -3.51% (active). For the same molecule, the growth [10] was 21.6%, the growth [11] was 89.8% and the growth [12] was -5.52% (active). The growth [13] was 69.1%, the growth [14] was 29.4% and the growth [15] was 80.8%. It also gave a growth [16] of 100%, a growth [17] of 80.2% and a growth [18] of 76.5%. It also gave a growth [19] of 96.1% and a growth [20] of 62.1%.
For `COc1ccc(/C=C2\CCC3C(CCCC34OCCO4)C2=O)cc1` (stereo not given), the growth [1] was 94.2%, the growth [2] was 97.8% and the growth [3] was 79.5%. For the same molecule, the growth [4] was 99.3%, the growth [5] was 105% and the growth [6] was 92.3%. For the same molecule, the growth [7] was -1.7% (active), the growth [8] was 89.7% and the growth [9] was 96.2%. It also gave a growth [10] of 94.5%, a growth [11] of 87.6% and a growth [12] of 39.7%. The growth [13] was 70.5%, the growth [14] was 96% and the growth [15] was 96.6%. For the same molecule, the growth [16] was 97.2%, the growth [17] was 107% and the growth [18] was 88.8%. The growth [19] was 91% and the growth [20] was 95.6%.
`CCCCCCCCCCCCCCCCn1cc[n+](C)c1` was tested, and the growth [1] was -51.9% (active), the growth [2] was -60.5% (active) and the growth [3] was 8.28% (active). For the same molecule, the growth [4] was -82.7% (active), the growth [5] was -87.9% (active) and the growth [6] was -80.2% (active). The growth [7] was -87.4% (active), the growth [8] was -50.9% (active) and the growth [9] was -90.4% (active). The growth [10] was -46% (active), the growth [11] was -100% (active) and the growth [12] was 72.6%. For the same molecule, the growth [13] was -73.7% (active), the growth [14] was -93.9% (active) and the growth [15] was -66.2% (active). For the same molecule, the growth [16] was -23% (active), the growth [17] was -39.5% (active) and the growth [18] was -98.6% (active). The growth [19] was -61.1% (active) and the growth [20] was -77.4% (active).
For `CC(C)=C1CCC(C)C/C1=N\N=C(N)N` (stereo not given), the growth [1] was 105%, the growth [2] was 97.9% and the growth [3] was 97.1%. It also gave a growth [4] of 101%, a growth [5] of 102% and a growth [6] of 85.8%. It also gave a growth [7] of 90.8%, a growth [8] of 91.8% and a growth [9] of 93.3%. For the same molecule, the growth [10] was 108%, the growth [11] was 105% and the growth [12] was 97.9%. The growth [13] was 100%, the growth [14] was 113% and the growth [15] was 107%. It also gave a growth [16] of 99.2%, a growth [17] of 98.4% and a growth [18] of 104%. The growth [19] was 93.5% and the growth [20] was 102%.
In the case of `N#CCC1CCCC1`, the growth [1] is reported as 115%, the growth [2] is reported as 107% and the growth [3] is reported as 111%. For the same molecule, the growth [4] was 92.7%, the growth [5] was 105% and the growth [6] was 80%. The growth [7] was 109%, the growth [8] was 101% and the growth [9] was 96.3%. The growth [10] was 109%, the growth [11] was 127% and the growth [12] was 106%. The growth [13] was 114%, the growth [14] was 104% and the growth [15] was 107%. It also gave a growth [16] of 114%, a growth [17] of 90.6% and a growth [18] of 111%. For the same molecule, the growth [19] was 100% and the growth [20] was 105%.
`N/C(=N\O)c1cn(C2OC(CO)C(O)C2O)c2ncnc(N)c12` (stereo not given) was tested, and the growth [1] was -1.68% (active), the growth [2] was 26.4% and the growth [3] was 11%. For the same molecule, the growth [4] was -18.8% (active), the growth [5] was -44.1% (active) and the growth [6] was -6.61% (active). The growth [7] was -42.9% (active), the growth [8] was 4.88% (active) and the growth [9] was 20.9%. The growth [10] was -92.4% (active), the growth [11] was 0.144% (active) and the growth [12] was 7.52% (active). For the same molecule, the growth [13] was -78.3% (active), the growth [14] was 5.86% (active) and the growth [15] was -9.98% (active). The growth [16] was 9.34% (active), the growth [17] was -16.7% (active) and the growth [18] was 1.24% (active). The growth [19] was -23.8% (active) and the growth [20] was -28.3% (active).
With `NC1CCC(Nc2nc(NCc3cc(Cl)ccc3O)c3ncn(C4CCCC4)c3n2)CC1` (stereo not given) the growth [1] was -49.1% (active), the growth [2] was -6.72% (active) and the growth [3] was 10.9%. For the same molecule, the growth [4] was -18% (active), the growth [5] was 0.39% (active) and the growth [6] was -18.1% (active). The growth [7] was -50.2% (active), the growth [8] was -4.99% (active) and the growth [9] was -11.3% (active). The growth [10] was -63.1% (active), the growth [11] was 0.994% (active) and the growth [12] was -23.3% (active). For the same molecule, the growth [13] was -65.5% (active), the growth [14] was -16.7% (active) and the growth [15] was -58.9% (active). For the same molecule, the growth [16] was -23.1% (active), the growth [17] was -5.72% (active) and the growth [18] was -62.4% (active). The growth [19] was -58.9% (active) and the growth [20] was -71.6% (active).

— PubChem BioAssay (NCI)
